From PubChem
Sampled rows, rich in hits. Any-hit rate of the full collection: about 12%.
Sm TGR inh: blocks Schistosoma mansoni thioredoxin glutathione reductase; Q962Y6; purified TGR, DTNB reduction, TNB absorbance 405 nm; Potency, µM (titrated, usually from 114 µM), inactives show at the top dose activity change, negative = inhibition, most hits filed as inhibitors; 360,000 compounds, 3% hits; AID 485364; note: % is set by controls: 0 for no effect and ±100 for the full control effect; nearly all actives have a fitted effect of over 60% in size
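Kinetic colorimetric format: TGR-catalysed, NADPH-driven DTNB reduction monitored via TNB absorbance. Enzyme dispensed at 20 nM; compound exposure 15 min at room temperature before reaction start.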
Pf growth 48h: P. falciparum growth inhibition at 48 hours (one generation); P. falciparum luciferase growth in erythrocytes, 48 h; Potency, µM (top dose mostly 28.7 µM), for inactives: top-dose activity change, negative = inhibition, usual class: inhibitors; 310,000 compounds, 5.9% hits; AID 504832; note: % is set by controls: 0 for no effect and ±100 for the full control effect
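Parasite viability was followed by luminescence of a genomically integrated firefly luciferase. Cultures held 0.1% parasitemia at 2% hematocrit (final), incubated under 5% CO2 at 37 C.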
SARS PLP yeast: blocks SARS-CoV papain-like protease in a yeast assay | S. cerevisiae expressing SARS-CoV PLpro, growth rescue | Potency, µM (highest dose often 32.9 µM), without a hit: top-dose activity, positive = growth rescue, usual class: activators | 330,000 compounds, 0.19% hits | AID 485353; calls by dose curve; note: 0% is about no effect; nearly all actives have a fitted effect of over 55% in size
AmpC inh detg: AmpC beta-lactamase inhibition with detergent present | AmpC hydrolysis of nitrocefin, absorbance 480 nm, 0.01% Triton | Potency, µM (highest dose often 114 µM), for inactives: top-dose activity change, negative = inhibition, most hits filed as inhibitors | 370,000 compounds, 0.041% hits;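 note: 0% = no-compound wells and -100% = no-enzyme wells; nearly all actives have a fitted effect of over 25% in size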
Target sequence (P00811 whole entry, looked up): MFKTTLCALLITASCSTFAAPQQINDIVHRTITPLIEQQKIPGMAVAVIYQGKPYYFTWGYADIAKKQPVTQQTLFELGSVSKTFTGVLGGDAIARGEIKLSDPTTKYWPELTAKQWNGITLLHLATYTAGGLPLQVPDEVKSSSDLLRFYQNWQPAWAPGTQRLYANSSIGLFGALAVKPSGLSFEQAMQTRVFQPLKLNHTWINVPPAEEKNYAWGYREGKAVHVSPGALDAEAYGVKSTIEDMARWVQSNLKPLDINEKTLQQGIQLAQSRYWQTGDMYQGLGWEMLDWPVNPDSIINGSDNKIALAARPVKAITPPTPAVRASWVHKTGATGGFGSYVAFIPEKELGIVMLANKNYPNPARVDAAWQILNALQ
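20 mM phosphate pH 7.0 + 0.01% (detergent screen) or 0.0001% Triton X-100; 5.3 nM AmpC reagent; cpd preinc 15 min RT; nitrocefin (800 uM stock) to start; A480 q20 s × 4 min; Activity was normalised to no-enzyme and no-compound control wells.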
AmpC no deterg: inhibitors of E. coli AmpC beta-lactamase without detergent. P00811. AmpC nitrocefin hydrolysis, absorbance 480 nm, 0.0001% Triton. Potency, µM (series often up to 57.1 µM), for the others: at the top dose activity change, negative = inhibition, most hits filed as inhibitors. 330,000 compounds, 0.52% hits;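 note: plate controls were no compound for no effect and no enzyme for full effect; nearly all actives have a fitted effect of over 20% in size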
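20 mM phosphate pH 7.0 + 0.01% (detergent screen) or 0.0001% Triton X-100; 5.3 nM AmpC reagent; cpd preinc 15 min RT; nitrocefin (800 uM stock) to start; A480 q20 s × 4 min; Activity was normalised to no-enzyme and no-compound control wells.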
Pf growth 96h: P. falciparum growth inhibition at 96 hours; P. falciparum luciferase reporter growth, 96 h; Potency, µM (doses to about 28.7 µM), for inactives: top-dose activity change, negative = inhibition, actives largely listed as inhibitors; 320,000 compounds, 6.9% hits; note: % is set by controls: 0 for no effect and ±100 for the full control effect
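P. falciparum expressing integrated firefly luciferase, in erythrocytes at 2% hematocrit, 0.05% parasitemia, incubated with compounds 96 h at 37 C, 5% CO2. Growth inhibition read as loss of luminescence; two-generation exposure targets delayed-death apicoplast inhibitors.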
Numbers without * were called inactive; ? = inconclusive; . = no result shown. Unless noted, calls come from the whole dose curve; as a rule, active = well fitted curve in the direction sought with a large enough effect; inconclusive = small, poorly fitted or top-dose-only effect, or another doubt; inactive = no such curve, though single readings can be large; an effect the other way counts as inactive or inconclusive. Potency is the fitted concentration of half-maximal effect.

SMILES	Sm TGR inh	Pf growth 48h	SARS PLP yeast	AmpC inh detg	AmpC no deterg	Pf growth 96h
Cc1ccsc1/C=N/NC(=O)c1ccco1	-4%	25%	-3%	-13%	-15%	32%
Oc1ccc(C2CNCCc3c2cc(O)c(O)c3Cl)cc1 (centres undefined)	-7%	?	.	-18%	-13%	2%
CN[C@@H](CC(C)C)C(=O)N[C@@H]1C(=O)N[C@H](CC(N)=O)C(=O)N[C@@H]2C(=O)N[C@H]3C(=O)N[C@H](C(=O)N[C@H](C(=O)O)c4cc(O)cc(O)c4-c4cc3ccc4O)[C@H](O)c3ccc(c(Cl)c3)Oc3cc2cc(c3O[C@H]2O[C@@H](CO)[C@@H](O)[C@@H](O)[C@@H]2O[C@@H]2C[C@](C)(N)[C@H](O)[C@H](C)O2)Oc2ccc(cc2Cl)[C@@H]1O	.	-7%	.	.	.	-11%
CCOC(=O)N1CCC(NC(=O)c2ccc3c(c2)N(Cc2ccccc2)CCS3)CC1	1%	.	-9%	9%	87%	?
CN1CCn2c1nc(N1CCOCC1)nc2=O	-7%	-15%	6%	-2%	-22%	.
Cc1cc(NC(=O)c2cc(C(C)C)on2)nn1Cc1ccc(Cl)cc1	-2%	.	-20%	1%	-19%	9.3µM*
CN(CCC1CCOCC1)C(=O)C1CCC(=O)N(CCc2cccc(F)c2)C1 (centres undefined)	0%	-6%	5%	9%	40%	15µM*
CCN1C(=O)N/C(=C/c2ccc(C)o2)C1=O	35µM*	23%	-1%	-1%	-10%	22%
Cc1ccc(-c2ccccc2NC(=O)CS(=O)CC(=O)Nc2ccc(C)c(Cl)c2)o1 (centres undefined)	-25%	-5%	-7%	-2%	-21%	12%
CCOc1ccc(NC(=O)CN(C)C(=O)C2=COCCO2)cc1OCC	-1%	3%	.	?	-8%	39%
Cc1cc(C)cc(NC(=O)CCN2C(=O)c3ccccc3Sc3ncccc32)c1	40µM*	.	.	-1%	.	.
Cc1ccc(CNc2nc3ccccc3n3c(C)nnc23)cc1	1%	.	.	-4%	.	.
COc1ccccc1C1C(C(N)=O)=C(C)Nc2nc(-c3ccccc3Cl)nn21 (centres undefined)	2%	.	1%	?	-13%	?
CCCn1c(CCNc2nc(-c3ccc(Cl)c([N+](=O)[O-])c3)cs2)nc2cc(Cl)c(Cl)cc21	-14%	2%	-4%	?	-50%	34%
O=C(CNC(=O)c1ccccc1F)NCc1cccnc1	-6%	24%	0%	-7%	-24%	25%
O=C(c1ccc(CS(=O)(=O)c2ccc(Br)cc2)o1)N1CCOCC1	45µM*	.	6%	-3%	-6%	?
CCc1cc(C(=O)Cc2cnn(-c3ccccc3)c2)c(O)cc1O	-8%	?	3%	-1%	-51%	?
CCc1cnc2c(c1SCC(=O)Nc1ccc(Cl)cc1)c(=O)n(C)c(=O)n2C	5%	.	.	1%	.	.
CCc1cccc(C)c1NC(=O)CCS(=O)(=O)c1ccc2c(c1)oc(=O)n2C	25µM*	.	.	6%	.	.
COc1ccc(-c2nn(-c3ccccc3)cc2/C=N/Nc2ccc3ccccc3n2)cc1OC	6%	2.6µM*	-1%	-5%	53%	2.3µM*
O=S(=O)(c1ccccc1F)N1CCN(c2nc(-c3cccnc3)nc3ccccc23)CC1	-7%	12µM*	-1%	4%	33%	?
CC1=CN(S(=O)(=O)c2ccc(C)cc2)C[C@@H]2[C@H]3CC[C@H](C3)[C@H]12	.	.	-28%	.	-21%	.
O=C(Cc1ncn[nH]1)NCCc1ccccc1	-6%	.	-12%	?	-8%	7.4µM*
COc1ccc2c(CNCCc3ccc(SC)cc3)c(C(=O)O)n(Cc3ccc(F)cc3)c2c1	1%	.	.	16%	.	.
COc1ccc(C2C(C(C)=O)=C(O)C(=O)N2CCO)c(OC)c1 (centres undefined)	-1%	5%	3%	-12%	-15%	12µM*
SMILES	Sm TGR inh	Pf growth 48h	SARS PLP yeast	AmpC inh detg	AmpC no deterg	Pf growth 96h
Cc1ccc(Cn2cc(C(=O)c3ccc(F)cc3)c(=O)c3cc4c(cc32)OCCO4)cc1	2%	-25%	0%	?	?	12µM*
CCOc1ccc(NC(=O)c2ccc3nc(Cc4ccccc4)oc3c2)cc1	2%	.	.	6%	.	.
COc1ccc(OC)c(CCNC(=O)c2ccc3c(c2)N(Cc2ccccc2)CCS3)c1	17%	?	2%	7%	-14%	13µM*
Cc1ccc(OC(C)C(=O)Nc2ccncc2)cc1 (centres undefined)	-5%	-10%	-9%	?	-14%	-22%
CCOC(=O)c1[nH]c2ccccc2c1NC(=O)c1cc(OC)cc(OC)c1	3%	.	.	10%	.	.
O=C(O)CCc1ccc(-c2ccccc2)n1CC(=O)O	35µM*	5%	17%	?	-30%	.
CCOc1ccccc1-c1noc(CSc2nnc(-c3ccccc3)n2-c2ccc(OC)cc2)n1	0%	.	.	-3%	.	.
Cc1ccc2c(c1)N(C(=O)CCC(=O)N1CCN(c3ccccn3)CC1)CC(C)O2 (centres undefined)	9%	-30%	3%	2%	93%	?
COc1ccc(S(=O)(=O)Cc2ccc(C(=O)N3CCOCC3)o2)cc1	28µM*	6%	6%	?	-2%	?
Cc1nc2ccccc2c(=O)n1/N=C/c1ccc2ccccc2c1O	9%	?	4%	-1%	53%	?
CCOc1ccc(NC(=O)c2cc3c(s2)-c2ccccc2OC3)cc1	2%	.	.	21%	.	.
COc1ccc(Cl)cc1NC(=O)CN1CCN(S(=O)(=O)c2ccc(F)cc2)CC1	6%	3.7µM*	0%	-3%	1%	-9%
Cc1ccc(S(=O)(=O)NC2CCCCC2)c(C)c1NS(C)(=O)=O	.	26%	0%	1%	-6%	29%
Cc1ccc(C)c(NC(=O)CCN2CCC(C)CC2)c1	?	10%	-3%	-8%	-8%	5.2µM*
CCN(CC)CCNC(=O)C(=O)Nc1ccc2c(c1)N(S(=O)(=O)c1cccs1)CCC2	9%	15µM*	-5%	-10%	-5%	?
Fc1ccc(C2=CC(c3ccc(Br)o3)n3ncnc3N2)cc1 (centres undefined)	20µM*	-7%	18%	-8%	-49%	37%
CCOc1ccccc1C1C(C(N)=O)=C(C)Nc2nc(-c3cccc(C)c3)nn21 (centres undefined)	40µM*	?	-20%	-2%	193%	.
